# Measurements reported in PubChem BioAssay (NCI).
# Several values for one entry are separate records, joined by “and”; a condition that tells them apart may be missing. Equal entries are not always repeated. About 83,000 compounds went through this panel and 20% of them were active in at least one assay; those are over-represented in the sample as a whole.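 Single-dose data. Exposure time 48 hours. Values below 10 considered active.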 Activity calls are given as the source filed them.
# Columns and labels:
# Experiment in all cases: NCI-60 one-dose screen, 48 h (100 = growth as untreated, 0 = no growth, -100 = all killed)
# [1] = tested on: NCI-H23 lung
# [2] = tested on: NCI-H226 lung
# [3] = tested on: NCI-H322M lung
# [4] = tested on: HOP-62 NSCLC
# [5] = tested on: NCI-H460 lung
# [6] = tested on: HOP-92 NSCLC
# [7] = tested on: NCI-H522 lung
# [8] = tested on: A549/ATCC NSCLC
# [9] = tested on: 786-0 renal
structure (smiles),measurement,setting,value
Cc1c(-c2ccccc2)[nH]c2ccccc12,growth,[1]; 10 µM,103% (inactive)
same,growth,[2]; 10 µM,95.3% (inactive)
same,growth,[3]; 10 µM,108% (inactive)
same,growth,[4]; 10 µM,104% (inactive)
same,growth,[5]; 10 µM,104% (inactive)
same,growth,[6]; 10 µM,71.8% (inactive)
same,growth,[7]; 10 µM,86.1% (inactive)
same,growth,[8]; 10 µM,102% (inactive)
O=c1[nH]cc(/C=N\Nc2ccccc2)c(=O)[nH]1,growth,[1]; 10 µM,89.9% (inactive)
same,growth,[2]; 10 µM,87.7% (inactive)
same,growth,[3]; 10 µM,58.1% (inactive)
same,growth,[4]; 10 µM,62.7% (inactive)
same,growth,[5]; 10 µM,47.6% (inactive)
same,growth,[6]; 10 µM,96.7% (inactive)
same,growth,[7]; 10 µM,19.7% (inactive)
same,growth,[8]; 10 µM,29.4% (inactive)
same,growth,[9]; 10 µM,79.6% (inactive)
Cn1ncc2cc3c(Nc4ccc(Cl)cc4)cccc3nc21,growth,[1]; 10 µM,85.6% (inactive)
same,growth,[2]; 10 µM,94.4% (inactive)
same,growth,[3]; 10 µM,104% (inactive)
same,growth,[4]; 10 µM,89.3% (inactive)
same,growth,[5]; 10 µM,89.8% (inactive)
same,growth,[6]; 10 µM,77% (inactive)
same,growth,[7]; 10 µM,83.8% (inactive)
same,growth,[8]; 10 µM,80% (inactive)
same,growth,[9]; 10 µM,89.3% (inactive)
CC(=O)O[C@H]1C(=O)[C@@]2(C)[C@H]([C@H](OC(=O)c3ccccc3)[C@]3(O)C[C@H](OC(=O)[C@H](O)[C@@H](NC(=O)c4ccccc4)c4ccccc4)C(C)=C1C3(C)C)[C@]1(OC(C)=O)CO[C@@H]1C[C@@H]2O,growth,[1]; 0.01 µM,24.1% (inactive)
same,growth,[1]; 2.5 µM,23.2% (inactive)
same,growth,[1]; 5 µM,30.5% (inactive)
same,growth,[1]; 10 µM,40.3% (inactive) and 34.8% (inactive)
same,growth,[2]; 0.01 µM,67.6% (inactive)
same,growth,[2]; 2.5 µM,27.4% (inactive)
same,growth,[2]; 5 µM,32.1% (inactive)
same,growth,[2]; 10 µM,77.4% (inactive) and 31% (inactive)
same,growth,[3]; 0.01 µM,53.8% (inactive)
same,growth,[3]; 2.5 µM,30.7% (inactive)
same,growth,[3]; 5 µM,30.1% (inactive)
same,growth,[3]; 10 µM,21.2% (inactive) and 30.1% (inactive)
same,growth,[4]; 0.01 µM,48.2% (inactive)
same,growth,[4]; 2.5 µM,12.5% (inactive)
same,growth,[4]; 5 µM,15.4% (inactive)
same,growth,[4]; 10 µM,30.7% (inactive) and 6.92% (active)
same,growth,[5]; 0.01 µM,13.8% (inactive)
same,growth,[5]; 2.5 µM,3.32% (active)
same,growth,[5]; 5 µM,4.65% (active)
same,growth,[5]; 10 µM,8.92% (active) and 6.58% (active)
same,growth,[6]; 0.01 µM,53.2% (inactive)
same,growth,[6]; 2.5 µM,32.9% (inactive)
same,growth,[6]; 5 µM,42.7% (inactive)
same,growth,[6]; 10 µM,37.4% (inactive)
same,growth,[7]; 0.01 µM,22.1% (inactive)
same,growth,[7]; 2.5 µM,-12.4% (active)
same,growth,[7]; 5 µM,1.57% (active)
same,growth,[7]; 10 µM,-16.2% (active) and 11.8% (inactive)
same,growth,[8]; 0.01 µM,31.4% (inactive)
same,growth,[8]; 2.5 µM,18.5% (inactive)
same,growth,[8]; 5 µM,21.2% (inactive)
same,growth,[8]; 10 µM,47.3% (inactive) and 29.9% (inactive)
same,growth,[9]; 0.01 µM,51.7% (inactive)
same,growth,[9]; 2.5 µM,17.7% (inactive)
same,growth,[9]; 5 µM,31% (inactive)
same,growth,[9]; 10 µM,42.2% (inactive) and 42.3% (inactive)
S=P(N1CC1)(N1CC1)N1CC1,growth,[1]; 10 µM,100% (inactive) and 73.4% (inactive)
same,growth,[1]; 100 µM,33% (inactive)
same,growth,[2]; 10 µM,102% (inactive) and 80.4% (inactive)
same,growth,[2]; 100 µM,62.4% (inactive)
same,growth,[3]; 10 µM,102% (inactive) and 98.2% (inactive)
same,growth,[3]; 100 µM,89.4% (inactive)
same,growth,[4]; 10 µM,109% (inactive) and 36.8% (inactive)
same,growth,[4]; 100 µM,47.9% (inactive)
same,growth,[5]; 10 µM,116% (inactive) and 40.2% (inactive)
same,growth,[5]; 100 µM,26.3% (inactive)
same,growth,[6]; 10 µM,99.9% (inactive)
same,growth,[6]; 100 µM,36.1% (inactive)
same,growth,[7]; 10 µM,104% (inactive) and 82.9% (inactive)
same,growth,[7]; 100 µM,59.5% (inactive)
same,growth,[8]; 10 µM,103% (inactive) and 69.9% (inactive)
same,growth,[8]; 100 µM,52.2% (inactive)
same,growth,[9]; 10 µM,100% (inactive) and 83.6% (inactive)
same,growth,[9]; 100 µM,21.6% (inactive)
CC1CCC2(C(=O)O)CCC3(C)C(=CCC4C5(C)CC(O)C(O)C(C)(CO)C5C(O)CC43C)C2C1C (configuration not stated),growth,[1]; 10 µM,94.6% (inactive)
same,growth,[2]; 10 µM,115% (inactive)
same,growth,[3]; 10 µM,98.7% (inactive)
same,growth,[4]; 10 µM,111% (inactive)
same,growth,[5]; 10 µM,111% (inactive)
same,growth,[6]; 10 µM,79% (inactive)
same,growth,[7]; 10 µM,87.9% (inactive)
same,growth,[8]; 10 µM,27% (inactive)
same,growth,[9]; 10 µM,110% (inactive)
O=S(=O)(c1cc(Cl)ccc1O)c1cc(Cl)ccc1O,growth,[1]; 10 µM,84.6% (inactive)
same,growth,[2]; 10 µM,78.1% (inactive)
same,growth,[3]; 10 µM,106% (inactive)
same,growth,[4]; 10 µM,83.7% (inactive)
same,growth,[5]; 10 µM,85.1% (inactive)
same,growth,[6]; 10 µM,6.03% (active)
same,growth,[7]; 10 µM,63.9% (inactive)
same,growth,[8]; 10 µM,81.3% (inactive)
same,growth,[9]; 10 µM,86.7% (inactive)
NCc1c(O)ccc2ccccc12,growth,[1]; 10 µM,102% (inactive)
same,growth,[2]; 10 µM,96.2% (inactive)
same,growth,[3]; 10 µM,96.4% (inactive)
same,growth,[4]; 10 µM,90.7% (inactive)
same,growth,[5]; 10 µM,108% (inactive)
same,growth,[6]; 10 µM,73% (inactive)
same,growth,[7]; 10 µM,95% (inactive)
same,growth,[8]; 10 µM,94.7% (inactive)
same,growth,[9]; 10 µM,103% (inactive)
COc1ccc2oc(-c3ccc(Cl)cc3)c(N3CCN(C)CC3)c2c1,growth,[1]; 10 µM,73.6% (inactive)
same,growth,[2]; 10 µM,91% (inactive)
same,growth,[3]; 10 µM,113% (inactive)
same,growth,[4]; 10 µM,51.9% (inactive)
same,growth,[5]; 10 µM,-62.6% (active)
same,growth,[6]; 10 µM,-17.1% (active)
same,growth,[7]; 10 µM,-78.2% (active)
same,growth,[8]; 10 µM,39.6% (inactive)
same,growth,[9]; 10 µM,27.2% (inactive)
O=C1C=CC(=O)N1c1ccc(N2C(=O)C=CC2=O)cc1,growth,[1]; 10 µM,91.3% (inactive)
same,growth,[2]; 10 µM,84.8% (inactive)
same,growth,[3]; 10 µM,92.4% (inactive)
same,growth,[4]; 10 µM,86.8% (inactive)
same,growth,[5]; 10 µM,103% (inactive)
same,growth,[6]; 10 µM,123% (inactive)
same,growth,[7]; 10 µM,-11.5% (active)
same,growth,[8]; 10 µM,101% (inactive)
same,growth,[9]; 10 µM,103% (inactive)
Cc1cc(O)c2c(c1O)C(=O)C13C(=C2O)C(=O)C2C(O)C1C1C(O)C3C(=O)C3=C(O)c4c(O)cc(C)c(O)c4C(=O)C321 (configuration not stated),growth,[1]; 10 µM,32.3% (inactive)
same,growth,[2]; 10 µM,-2.71% (active)
same,growth,[3]; 10 µM,19.4% (inactive)
same,growth,[4]; 10 µM,3.99% (active)
same,growth,[5]; 10 µM,0.0816% (active)
same,growth,[6]; 10 µM,-18.2% (active)
same,growth,[7]; 10 µM,5.74% (active)
same,growth,[8]; 10 µM,-11.4% (active)
same,growth,[9]; 10 µM,-33.2% (active)
CN(CC(=O)O)c1ccc(/C=C/c2ccnc3ccccc23)cc1,growth,[1]; 10 µM,99% (inactive)
same,growth,[2]; 10 µM,60.8% (inactive)
same,growth,[3]; 10 µM,98.7% (inactive)
same,growth,[4]; 10 µM,83.5% (inactive)
same,growth,[5]; 10 µM,94.5% (inactive)
same,growth,[6]; 10 µM,46.2% (inactive)
same,growth,[7]; 10 µM,78.1% (inactive)
same,growth,[8]; 10 µM,74.3% (inactive)
same,growth,[9]; 10 µM,95.8% (inactive)
O=C1C(Cl)=C(Cl)C(Cl)(Cl)C(Cl)C1(Cl)Cl (configuration not stated),growth,[1]; 10 µM,106% (inactive)
same,growth,[2]; 10 µM,105% (inactive)
same,growth,[3]; 10 µM,103% (inactive)
same,growth,[4]; 10 µM,98.5% (inactive)
same,growth,[5]; 10 µM,118% (inactive)
same,growth,[6]; 10 µM,104% (inactive)
same,growth,[7]; 10 µM,89.3% (inactive)
same,growth,[8]; 10 µM,105% (inactive)
same,growth,[9]; 10 µM,102% (inactive)
CN(C)c1ccc(/C=C/c2ccnc3ccccc23)cc1N,growth,[1]; 10 µM,48.8% (inactive)
same,growth,[2]; 10 µM,53% (inactive)
same,growth,[3]; 10 µM,85.1% (inactive)
same,growth,[4]; 10 µM,77.2% (inactive)
same,growth,[5]; 10 µM,77.9% (inactive)
same,growth,[6]; 10 µM,-3.62% (active)
same,growth,[7]; 10 µM,56.6% (inactive)
same,growth,[8]; 10 µM,72.6% (inactive)
same,growth,[9]; 10 µM,85.6% (inactive)
Nc1nc(N)c2cc(Sc3ccc4ccccc4c3)ccc2n1,growth,[1]; 10 µM,43.1% (inactive)
same,growth,[2]; 10 µM,57.7% (inactive)
same,growth,[3]; 10 µM,48% (inactive)
same,growth,[4]; 10 µM,65% (inactive)
same,growth,[5]; 10 µM,16.1% (inactive)
same,growth,[6]; 10 µM,30.3% (inactive)
same,growth,[7]; 10 µM,31.4% (inactive)
same,growth,[8]; 10 µM,15.2% (inactive)
same,growth,[9]; 10 µM,23% (inactive)
O=C(NC(=S)Nc1ccccn1)c1ccccc1,growth,[1]; 10 µM,75.7% (inactive)
same,growth,[2]; 10 µM,91.1% (inactive)
same,growth,[3]; 10 µM,85.5% (inactive)
same,growth,[4]; 10 µM,106% (inactive)
same,growth,[5]; 10 µM,94% (inactive)
same,growth,[6]; 10 µM,79.5% (inactive)
same,growth,[7]; 10 µM,82.1% (inactive)
same,growth,[8]; 10 µM,101% (inactive)
same,growth,[9]; 10 µM,90.1% (inactive)
Cc1cc(Cl)ccc1NC(=O)/C(Cl)=C1/Sc2ccccc2NC1=O,growth,[1]; 10 µM,88.4% (inactive)
same,growth,[2]; 10 µM,90.3% (inactive)
same,growth,[3]; 10 µM,102% (inactive)
same,growth,[4]; 10 µM,91% (inactive)
same,growth,[5]; 10 µM,99.4% (inactive)
same,growth,[6]; 10 µM,70.5% (inactive)
same,growth,[7]; 10 µM,104% (inactive)
same,growth,[8]; 10 µM,112% (inactive)
same,growth,[9]; 10 µM,92.9% (inactive)
O=C1c2cccc3cc([N+](=O)[O-])cc(c23)C(=O)N1CCN1CCCC1,growth,[1]; 10 µM,-21.7% (active)
same,growth,[2]; 10 µM,-62.2% (active)
same,growth,[3]; 10 µM,23.7% (inactive)
same,growth,[4]; 10 µM,-23.3% (active)
same,growth,[5]; 10 µM,-28.8% (active)
same,growth,[6]; 10 µM,0.989% (active)
same,growth,[7]; 10 µM,-54.1% (active)
same,growth,[8]; 10 µM,-28.6% (active)
same,growth,[9]; 10 µM,-18.8% (active)
